Experimental findings from PubChem BioAssay (EPA / NIEHS) are described below.

Experiment [1] has as its target human Retinoid X Receptor beta (RXRb), RXRB (gene 6257) (UniProt P28702). As to the kind of experiment: ATG_RXRb_TRANS: Attagene TRANS-FACTORIAL HepG2 Assay for human Retinoid X Receptor beta (RXRb) (AID 2283013; active = hit-call score of the fitted dose curve at least 0.9, where 1 is the maximum). An outline of the steps:
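After a 24 h incubation with test chemical, transfected HepG2 cells carrying NR-Gal4 fusions and GAL4-UAS reporter transcription units yield RNA whose reporter cDNA is FAM-labelled, HpaI-cut and sized by capillary electrophoresis; increases over DMSO are scored.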

Experiment [2] has as its target human Thyroid Receptor alpha (THRa1), THRA (gene 7067) (UniProt P10827). The experiment is described as follows: ATG_THRa1_TRANS: Attagene TRANS-FACTORIAL HepG2 Assay for human Thyroid Receptor alpha (THRa1) (AID 2283014; active = hit-call score of the fitted dose curve at least 0.9, where 1 is the maximum). An outline of the steps:
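HepG2 cells transiently transfected with chimeric NR-Gal4 and GAL4-UAS reporter units, dosed 24 h. Reporter mRNA quantified by RT-PCR, fluorescent labeling, HpaI digestion and capillary electrophoresis; gain-of-signal fit versus DMSO.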

Read-out in experiment [3]: E-selectin (Homo sapiens) (UniProt P16581)
The experiment is described as follows: BSK_3C_Eselectin: BioMAP Diversity Plus: 3C Assay for Eselectin Biomarker Activity (AID 2283015).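 For outcome: cell surface E-selectin protein quantified by ELISA 24 h after dosing.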 As to conditions: primary human endothelial cells (HUVEC); actives raise or lower the signal. An outline of the steps:
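Primary human umbilical vein endothelial cells (3C system), read 24 h after compound addition; E-selectin measured by ELISA. Bidirectional curve fitting against DMSO baseline; cytotoxicity by parallel SRB total-protein staining.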

Read-out in experiment [4]: Interleukin-1 alpha (IL1a), IL1A (gene 3552)
The experiment is described as follows: BSK_BE3C_IL1a: BioMAP Diversity Plus: BE3C Assay for Interleukin-1 alpha (IL1a) Biomarker Activity (AID 2283016). The conditions noted are these: primary human bronchial epithelial cells; actives raise or lower the signal. An outline of the steps: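 Measured in human lung primary bronchial epithelial cells: IL-1a by ELISA at 24 h after dosing, with bidirectional fitting against DMSO.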

Read-out in experiment [5]: Monocyte Chemoattractant Protein-1 (MCP1), CCL2 (gene 6347)
As to the kind of experiment: BSK_3C_MCP1: BioMAP Diversity Plus: 3C Assay for Monocyte Chemoattractant Protein-1 (MCP1) Biomarker Activity (AID 2283017). As to conditions: primary human endothelial cells (HUVEC); actives raise or lower the signal. An outline of the steps:
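Human umbilical vein endothelial cells (3C system) exposed to chemicals for 24 h; MCP-1 quantified by ELISA against the DMSO baseline with bidirectional fitting, and parallel SRB staining used to assess cytotoxicity.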

Read-out in experiment [6]: Monocyte Chemoattractant Protein-1 (MCP1), CCL2 (gene 6347)
As to the kind of experiment: BSK_4H_MCP1: BioMAP Diversity Plus: 4H Assay for Monocyte Chemoattractant Protein-1 (MCP1) Biomarker Activity (AID 2283018). As to conditions: primary human endothelial cells (HUVEC); actives raise or lower the signal. An outline of the steps:
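Primary human umbilical vein endothelium is exposed to chemical for 24 h before MCP-1 is assayed by ELISA. Concentration-response fitted bidirectionally relative to DMSO.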

Read-out in experiment [7]: Human Leukocyte Antigen - DR isotype (HLADR), HLA-DRA (gene 3122)
The experiment is described as follows: BSK_3C_HLADR: BioMAP Diversity Plus: 3C Assay for Human Leukocyte Antigen - DR isotype (HLADR) Biomarker Activity (AID 2283019).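 For outcome: ELISA of cell-surface HLA-DR on HUVEC 24 h after dosing.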 The conditions noted are these: primary human endothelial cells (HUVEC); actives raise or lower the signal. An outline of the steps:
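HUVEC monoculture, HLA-DR measured by ELISA 24 h after chemical dosing. Fitted bidirectionally against DMSO baseline; parallel SRB staining assessed cytotoxicity, with 3C proliferation read by SRB at 48 h.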

Read-out in experiment [8]: Interleukin-8 (IL8), CXCL8 (gene 3576)
As to the kind of experiment: BSK_3C_IL8: BioMAP Diversity Plus: 3C Assay for Interleukin-8 (IL8) Biomarker Activity (AID 2283020). The conditions noted are these: primary human endothelial cells (HUVEC); actives raise or lower the signal. An outline of the steps: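 Using DMSO-treated wells as the baseline, bidirectional curve fitting was applied to ELISA-measured IL-8 from human umbilical vein endothelial cultures sampled 24 h after compound addition.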

Read-out in experiment [9]: Monokine induced gamma interferon (MIG), CXCL9 (gene 4283)
As to the kind of experiment: BSK_3C_MIG: BioMAP Diversity Plus: 3C Assay for Monokine induced gamma interferon (MIG) Biomarker Activity (AID 2283021).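 For AC50: MIG protein level measured by immunoassay in the treated endothelial cultures.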 The conditions noted are these: primary human endothelial cells (HUVEC); actives raise or lower the signal. An outline of the steps: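 ELISA-measured MIG in dosed HUVEC 3C cultures at 24 h, analysed by bidirectional fitting with DMSO defining baseline activity.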

The target of experiment [10] is human Vitamin D Receptor (VDR), VDR (gene 7421) (UniProt P11473). The experiment is described as follows: ATG_VDR_TRANS: Attagene TRANS-FACTORIAL HepG2 Assay for human Vitamin D Receptor (VDR) (AID 2283022; active = hit-call score of the fitted dose curve at least 0.9, where 1 is the maximum). An outline of the steps: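 HepG2 cells were transiently transfected with GAL4-UAS reporter units and a chimeric VDR-Gal4 construct, then dosed for 24 hours. Reporter mRNA was quantified by RT-PCR, fluorescent labeling, HpaI digestion and capillary electrophoresis; gain of signal analysed vs DMSO.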

Experiment [11] is described as follows: BSK_3C_SRB: Viability Assessment in the BioMAP Diversity Plus: 3C Assay (AID 2283023).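 Note: fitted both ways against DMSO so a hit may be signal rise or drop.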 As to conditions: primary human endothelial cells (HUVEC). An outline of the steps:
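Human umbilical vein endothelial cells in the 3C system, treated 24 h. Total protein measured by 0.1% sulforhodamine B staining after 10% TCA fixation, read at 560 nm; bidirectional fit versus DMSO.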

Read-out in experiment [12]: Matrix Metallopeptidase 1 (MMP1), MMP1 (gene 4312)
The experiment is described as follows: BSK_BE3C_MMP1: BioMAP Diversity Plus: BE3C Assay for Matrix Metallopeptidase 1 (MMP1) Biomarker Activity (AID 2283024). The conditions noted are these: primary human bronchial epithelial cells; actives raise or lower the signal. An outline of the steps: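 In this multiplexed primary-cell system, human bronchial epithelium received chemicals for 24 h before an ELISA for MMP1. Values reflect bidirectional fits normalised to the DMSO baseline.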

Read-out in experiment [13]: Pselectin, SELP (gene 6403)
The experiment is described as follows: BSK_4H_Pselectin: BioMAP Diversity Plus: 4H Assay for Pselectin Biomarker Activity (AID 2283026). The conditions noted are these: primary human endothelial cells (HUVEC); actives raise or lower the signal. An outline of the steps: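 Bidirectional fits against DMSO gave the endpoint. Cells: primary human umbilical vein endothelium, chemical-treated for 24 h before ELISA detection of P-selectin.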

The nature of experiment [14]: BSK_BE3C_SRB: Viability Assessment in the BioMAP Diversity Plus: BE3C Assay (AID 2283028).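 For AC50: fitted both ways so AC50 may mark signal gain or loss versus DMSO.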 As to conditions: primary human bronchial epithelial cells. An outline of the steps: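 Human bronchial epithelial primary cells in confluent culture, 24 h after chemical dosing; total protein by 0.1% SRB staining after 10% TCA fixation, read at 560 nm. Bidirectional fitting versus DMSO baseline.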

Read-out in experiment [15]: Thrombomodulin, THBD (gene 7056)
The experiment is described as follows: BSK_3C_Thrombomodulin: BioMAP Diversity Plus: 3C Assay for Thrombomodulin Biomarker Activity (AID 2283029). The conditions noted are these: primary human endothelial cells (HUVEC); actives raise or lower the signal. An outline of the steps:
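In a multiplexed primary-cell system, human umbilical vein endothelium received chemical and was assayed 24 h later for thrombomodulin by ELISA. Parallel cultures were SRB-stained (0.1% SRB after 10% TCA fixation, read at 560 nm) to flag cytotoxicity.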

Read-out in experiment [16]: Urokinase-type plasminogen activator receptor (uPAR), PLAUR (gene 5329)
As to the kind of experiment: BSK_4H_uPAR: BioMAP Diversity Plus: 4H Assay for Urokinase-type plasminogen activator receptor (uPAR) Biomarker Activity (AID 2283030). The conditions noted are these: primary human endothelial cells (HUVEC); actives raise or lower the signal. An outline of the steps:
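Human umbilical vein endothelial cells in the 4H system, 24 h after chemical dosing. Cell-surface uPAR measured by ELISA, fitted in both directions versus DMSO; cytotoxicity checked by SRB total protein in parallel cultures.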

Read-out in experiment [17]: Vascular endothelial growth factor receptor 2 (Homo sapiens) (UniProt P35968)
The experiment is described as follows: BSK_4H_VEGFRII: BioMAP Diversity Plus: 4H Assay for Vascular endothelial growth factor receptor 2 (VEGFR2) Biomarker Activity (AID 2283031).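 For AC50: cell-surface VEGFR2 protein level quantified by ELISA.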 The conditions noted are these: primary human endothelial cells (HUVEC); actives raise or lower the signal. An outline of the steps:
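Primary human umbilical vein endothelial cells (4H system), 24 h exposure; cell-surface VEGFR2 measured by ELISA. Bidirectional fitting versus DMSO; cytotoxicity checked in parallel by SRB total-protein staining.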

Read-out in experiment [18]: Human Leukocyte Antigen - DR isotype (HLADR), HLA-DRA (gene 3122)
As to the kind of experiment: BSK_BE3C_HLADR: BioMAP Diversity Plus: BE3C Assay for Human Leukocyte Antigen - DR isotype (HLADR) Biomarker Activity (AID 2283032). As to conditions: primary human bronchial epithelial cells; actives raise or lower the signal. An outline of the steps: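 BioMAP BE3C format: human bronchial epithelium, 24 h compound treatment, ELISA detection of HLA-DR, with bidirectional analysis relative to DMSO.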

A short description of experiment [19]: BSK_3C_Vis: BioMAP Diversity Plus: 3C Assay for Morphology Visualization (AID 2283025).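 For AC50: light microscopy image of cell morphology used as background control.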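 Note: fitted both ways so gain or loss versus DMSO counts.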 The conditions noted are these: primary human endothelial cells (HUVEC). An outline of the steps: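 Light-microscopy morphology readout, 24 h exposure, human primary umbilical vein endothelium; analysed relative to DMSO with bidirectional fitting.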

Several values for one entry are separate records, joined by “and”; a condition that tells them apart may be missing. Equal values may be shown once. Results filed as inconclusive are left out. Where a structure was tested more than once in an assay, its records may differ in their call. Activity calls are given as the source filed them. Rule for the calls, unless noted: active = hit-call score of the fitted dose curve at least 0.9, where 1 is the maximum; inactive = score below 0.9.

Chain of human Retinoid X Receptor beta (RXRb), RXRB (gene 6257) (P28702 whole entry, looked up, the tested form may be a part): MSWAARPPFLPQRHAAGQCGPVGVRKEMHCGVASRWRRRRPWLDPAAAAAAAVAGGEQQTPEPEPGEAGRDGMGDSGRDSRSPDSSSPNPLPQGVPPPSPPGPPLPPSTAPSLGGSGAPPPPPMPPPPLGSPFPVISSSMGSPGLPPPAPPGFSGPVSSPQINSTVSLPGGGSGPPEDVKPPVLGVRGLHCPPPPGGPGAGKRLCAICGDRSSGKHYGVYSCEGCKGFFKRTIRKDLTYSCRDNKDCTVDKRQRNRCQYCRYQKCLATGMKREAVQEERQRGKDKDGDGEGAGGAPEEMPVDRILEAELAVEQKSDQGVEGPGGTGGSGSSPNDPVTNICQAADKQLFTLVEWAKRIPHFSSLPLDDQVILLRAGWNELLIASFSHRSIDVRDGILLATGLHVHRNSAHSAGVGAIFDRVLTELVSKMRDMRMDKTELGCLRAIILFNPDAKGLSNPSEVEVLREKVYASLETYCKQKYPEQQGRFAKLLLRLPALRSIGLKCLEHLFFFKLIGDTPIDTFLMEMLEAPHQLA
Chain of human Vitamin D Receptor (VDR), VDR (gene 7421) (P11473 whole entry, looked up, the tested form may be a part): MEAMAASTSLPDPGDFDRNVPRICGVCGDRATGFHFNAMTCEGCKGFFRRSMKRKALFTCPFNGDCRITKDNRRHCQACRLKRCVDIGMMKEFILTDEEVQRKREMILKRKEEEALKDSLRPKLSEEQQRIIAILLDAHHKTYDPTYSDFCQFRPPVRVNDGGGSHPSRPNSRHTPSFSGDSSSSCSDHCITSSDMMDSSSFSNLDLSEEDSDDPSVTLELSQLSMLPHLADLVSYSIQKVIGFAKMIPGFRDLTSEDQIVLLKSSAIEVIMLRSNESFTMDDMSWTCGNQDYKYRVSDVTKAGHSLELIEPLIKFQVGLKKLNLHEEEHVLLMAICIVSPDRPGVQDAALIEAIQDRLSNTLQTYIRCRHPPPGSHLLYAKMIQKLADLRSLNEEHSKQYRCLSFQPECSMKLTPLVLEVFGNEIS
Chain of E-selectin (Homo sapiens) (P16581 whole entry, looked up): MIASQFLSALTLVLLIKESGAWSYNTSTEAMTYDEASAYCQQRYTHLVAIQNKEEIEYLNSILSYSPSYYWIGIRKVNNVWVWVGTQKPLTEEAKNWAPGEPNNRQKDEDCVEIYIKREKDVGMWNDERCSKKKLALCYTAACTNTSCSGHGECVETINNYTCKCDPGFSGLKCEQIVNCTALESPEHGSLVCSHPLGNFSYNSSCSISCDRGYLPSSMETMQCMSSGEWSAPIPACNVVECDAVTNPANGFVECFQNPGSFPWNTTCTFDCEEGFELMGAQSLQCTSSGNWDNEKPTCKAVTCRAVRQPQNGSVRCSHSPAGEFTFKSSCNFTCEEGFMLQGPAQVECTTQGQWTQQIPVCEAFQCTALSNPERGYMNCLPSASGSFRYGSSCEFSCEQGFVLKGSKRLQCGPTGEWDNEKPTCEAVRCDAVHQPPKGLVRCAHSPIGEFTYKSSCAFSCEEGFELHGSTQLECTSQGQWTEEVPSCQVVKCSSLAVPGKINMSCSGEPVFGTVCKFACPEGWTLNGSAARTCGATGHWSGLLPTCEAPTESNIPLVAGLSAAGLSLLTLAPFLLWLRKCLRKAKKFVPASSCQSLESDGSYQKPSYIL
Chain of human Thyroid Receptor alpha (THRa1), THRA (gene 7067) (P10827 whole entry, looked up, the tested form may be a part): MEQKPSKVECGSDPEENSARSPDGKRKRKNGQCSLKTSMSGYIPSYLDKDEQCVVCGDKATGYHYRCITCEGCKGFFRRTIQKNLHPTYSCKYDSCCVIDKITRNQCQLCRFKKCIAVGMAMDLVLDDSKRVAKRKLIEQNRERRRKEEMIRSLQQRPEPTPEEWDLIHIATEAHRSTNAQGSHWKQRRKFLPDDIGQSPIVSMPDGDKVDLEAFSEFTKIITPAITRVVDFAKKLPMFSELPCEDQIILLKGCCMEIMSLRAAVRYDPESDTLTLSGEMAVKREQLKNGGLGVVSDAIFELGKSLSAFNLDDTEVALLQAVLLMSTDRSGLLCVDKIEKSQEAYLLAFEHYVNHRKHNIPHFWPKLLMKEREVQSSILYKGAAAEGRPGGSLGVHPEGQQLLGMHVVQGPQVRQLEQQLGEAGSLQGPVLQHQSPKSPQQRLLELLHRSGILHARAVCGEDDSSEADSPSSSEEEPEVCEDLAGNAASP

`O=C(O)C(F)(F)OC(F)(F)C(F)(F)OC(F)(F)C(F)(F)OC(F)(F)C(F)(F)C(F)(F)C(F)(F)F`: the AC50 (usually the midpoint of the concentration-response curve, whichever way the signal moves) was 13.3 µM (active) and 9.78 µM (active) in experiment [1]; 49.6 µM (active) and 49 µM (active) in experiment [3]; 6.32 µM (active) and 6.18 µM (active) in [4]; 44.8 µM (active) and 46.6 µM (active) in [5]; 42.4 µM (active) and 40.5 µM (active) in [6]; 45.5 µM (active) and 50.6 µM (active) in [7]. For the same compound, the AC50 in experiment [8] is 36.6 µM (active) and 23.5 µM (active); in experiment [9], 58.2 µM (active) and 54.8 µM (active); in [11], 26.1 µM (active) and 24 µM (active); in experiment [12], 5.81 µM (active) and 5.41 µM (active); in experiment [13] it was 48.1 µM (active) and 54.2 µM (active); in experiment [14], 7.88 µM (active) and 7.84 µM (active). In addition, the AC50 in [15] is 52 µM (active); in [16], 43.5 µM (active) and 43.6 µM (active); in [17], 47.7 µM (active); in experiment [18], 3.73 µM (active) and 3.7 µM (active). The compound was classed as inactive in experiment [2], in experiment [10], in experiment [15] and in experiment [17].
For `O=C1Cc2ccccc2N1c1c(Cl)cccc1Cl`, the compound was classed as inactive in experiment [1], in [2] and in experiment [10].
Turning to `Cc1ccc(C(=O)c2ccccc2)cc1`, the AC50 in [1] is 75.9 µM (active); in [3], 28.2 µM (active); in experiment [5] it was 4.38 µM (active); in experiment [6] it was 27 µM (active); in [7] it was 28.2 µM (active); in experiment [8] it was 15.6 nM (active). Also, the AC50 in experiment [11] is 31.5 µM (active); in experiment [19] it was 38.9 µM (active); in experiment [13], 31.2 µM (active). Besides, the compound was classed as inactive in [2], in experiment [4], in experiment [9], in experiment [12], in experiment [14] and in experiment [15]. Also, the outcome in [16], in experiment [17] and in [18] was inactive.
Take `O=CC(F)(F)C(F)(F)C(F)(F)C(F)F`: the result in [1], in experiment [2] and in experiment [10] was inactive.
For the compound `O=CC(F)(F)C(F)(F)C(F)(F)F`, the compound was called inactive in experiment [1], in [2] and in experiment [10].
On to `c1cc2cccc3c4cccc5cccc(c(c1)c23)c54`, for which the result in [1], in [2] and in [10] was inactive.
With `CC1=NN(c2ccccc2)C(=O)C1`, the compound was classed as inactive in experiment [1], in [2], in [3], in experiment [4], in [5] and in [6]. Further, the outcome in experiment [7], in experiment [8], in experiment [9], in experiment [11], in experiment [12] and in experiment [19] was inactive. For the same compound, the result in [13], in experiment [14], in experiment [15], in experiment [16], in experiment [17] and in experiment [18] was inactive.
Take `O=C1c2ccc(O)c(O)c2C(=O)c2c(O)ccc(O)c21`: the result in experiment [1], in [3], in [4], in experiment [5], in experiment [6] and in experiment [7] was inactive. Further, the result in experiment [8], in [9], in experiment [10], in experiment [11], in experiment [12] and in experiment [19] was inactive. For the same compound, the result in experiment [13], in experiment [14], in experiment [15], in experiment [16], in [17] and in [18] was inactive. Moreover, in experiment [2], the AC50 is 13.8 µM (active).
Take `O=C1c2ccccc2C(=O)c2c(O)c(O)cc(O)c21`: the call in experiment [1] and in experiment [10] was inactive. Further, the AC50 in experiment [2] was 21.4 µM (active).
Take `NS(=O)(=O)O`: the call in experiment [1], in experiment [2] and in experiment [10] was inactive.
For the compound `Cc1ccc(S(=O)(=O)O)cc1`, the call in [1], in experiment [2] and in experiment [10] was inactive.
